SMILES strings stand for the structures. Screen size: about 330,000 compounds; about 7,700 (2.3%) were called active. Where a call stands in place of a potency, no number is given. Another 26% or so got no clear call; they are omitted. The sample holds actives, similar compounds and a random draw of the others, so the mix is not that of the screen. Calls come from the whole dose curve; as a rule, active = well fitted inhibition curve with a large enough effect; inconclusive = small, poorly fitted or top-dose-only effect, or effect the other way; inactive = flat fitted curve, though single readings scatter.

Results on 96 compounds are retold here after PubChem BioAssay AID504467 (National Center for Advancing Translational Sciences (NCATS), 2011).
Potency is the fitted concentration of half-maximal effect.

The assay is described as follows: qHTS screen for small molecules that inhibit ELG1-dependent DNA repair in human embryonic kidney (HEK293T) cells expressing luciferase-tagged ELG1. Note: nearly all actives have a fitted effect of over 55% in size. The note with it: HEK293T ELG1-luciferase reporter, luminescence, 16 h, DNA damage induced by 5-fluorouridine; series mostly up to 46.1 µM. An outline of the steps:
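Overnight (16 hr) co-exposure of 2,000 cells/well to 5-fluorouridine and compound at 37 °C preceded detection. Luciferase was quantified via ONE-Glo luminescence; loss of signal denotes inhibition.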
In general terms: qHTS replaces the single test concentration by a dilution series.
Turning to `C=CC[C@@H](CC(=O)N[C@@H](CO)Cc1ccccc1)C(=O)NCCOC(=O)[C@@H](CC=C)CC(=O)OC(C)(C)C`, the Potency entry is “inactive”.

Regarding `O=C(CSc1nc2[nH]ncc2c(=O)n1-c1ccccc1)N1CCCc2ccccc21`, the Potency entry is “inactive”.

Regarding `O=C(CCCC(=O)N1CCN(c2cccc(Cl)c2)CC1)c1ccccc1`, the Potency entry is “inactive”.

With `Cn1c(CC(=O)NNC(=O)c2ccccc2F)nc2ccccc21`, the Potency result is “inactive”.

In the case of `COc1ccc(N2CCN(C(=O)Cn3cnc4sc(C)c(S(=O)(=O)N5CCOCC5)c4c3=O)CC2)cc1`, the Potency entry is “inactive”.

On to `COc1cc(CN2CCN(Cc3ccc(C)cc3)CC2)c([N+](=O)[O-])cc1OC`, for which the Potency is 20.6 µM (active).

On to `N#C/C(=C(/O)Cc1cccc2ccccc12)c1nc2ccccc2s1`, for which the Potency is 20.6 µM (active).

Take `CCC(C)N(C(=O)CSc1ncnc2c1cnn2-c1ccccc1)C1CCS(=O)(=O)C1` (stereo unspecified): the Potency result is “inactive”.

Consider `COc1ccc(CNC(=O)C(C)n2nc(C)c3c(C)n(-c4ccccc4)nc3c2=O)c(OC)c1` (stereo unspecified), for which the Potency entry is “inactive”.

As for `COc1ccc(C(=O)NCc2nnc(SCC(=O)NC3=NCCS3)n2C)cc1`, the Potency entry is “inactive”.

For `COc1ccc(OC)c(C(C)NC(=S)Nc2ccc(S(=O)(=O)Nc3ncccn3)cc2)c1` (stereo unspecified), the Potency entry is “inactive”.

For `NC(=O)c1cc(-c2cccnc2)nc2ccc(Br)cc12`, the Potency result is “inactive”.

As for `O=C(CN1CCN(c2ccccc2O)CC1)NC(=O)NCc1ccccc1`, the Potency entry is “inactive”.

With `O=C(O[C@@H]1[C@H](Cc2ccccc2)NS(=O)(=O)[C@H]2C[C@@H]3C=C[C@]12O3)c1ccccc1Br`, the Potency result was “inactive”.

For `CN(C)C(=O)CCc1ccc2c3c([nH]c2c1)[C@]1(C)[C@@H](C(=O)N2CCCCC2)C[C@H](CC(=O)NCCC2=CCCCC2)C(=O)N1CC3`, the Potency entry is “inactive”.

Take `Cc1cccc(NC(=O)c2sc3nc4c(c(-c5ccco5)c3c2N)CCC4)c1`: the Potency result was “inactive”.

In the case of `O=C(Nc1ccc(N2CCN(C(=O)c3cccs3)CC2)cc1)c1cccnc1Cl`, the Potency entry was “inactive”.

Take `CCCNC(=O)c1c(N)n(-c2ccc(S(N)(=O)=O)cc2)c2nc3ccccc3nc12`: the Potency entry is “inactive”.

For `O=C(O)C1CCN(c2ccc([N+](=O)[O-])cc2[N+](=O)[O-])CC1`, the Potency result is “inactive”.

With `C=CCn1cc(C(=O)NCc2ccc(Cl)cc2)c(=O)c2cc(S(=O)(=O)N(CC)CC)ccc21`, the Potency is 8.2 µM (active).

For the compound `COc1cccc(/C=N/Nc2cc(C)nc(-c3ccccc3O)n2)c1O`, the Potency is 5.8 µM (active).

On to `COc1ccc(N(Cc2ccc(N(C)C)cc2)C(=O)c2ccc(S(C)(=O)=O)cc2)cc1`, for which the Potency result is “inactive”.

Take `COc1ccc(NC(=O)CCS(=O)(=O)c2cc3c(cc2Cl)NC(=O)CO3)cc1OC`: the Potency result is “inactive”.

With `COc1ccc(-c2noc(C(C)NS(=O)(=O)c3ccc(NC(C)=O)cc3)n2)cc1` (stereo unspecified), the Potency entry is “inactive”.

For `Cc1ccc(F)cc1NC(=O)N1CCCN(c2ccc(C(F)(F)F)cn2)CC1`, the Potency was 5.17 µM (active).

On to `Cc1ccc(C(=O)NNC(=O)CSc2nnc3ccccn23)cc1`, for which the Potency result was “inactive”.

Turning to `CCCn1c(SCC(=O)N2CCc3ccccc32)nnc1-c1ccncc1`, the Potency result is “inactive”.

Take `CCc1ccc(CN(C)C(=O)C2CCC(=O)N(Cc3cccc(OC)c3)C2)nc1` (stereo unspecified): the Potency result is “inactive”.

Regarding `C=CCn1c(SCC(=O)NCc2ccccc2)nnc1-c1cc(Br)ccc1O`, the Potency was 13 µM (active).

Consider `Cc1cccc(/C=N/NC(=O)CNc2cccc3ccccc23)n1`, for which the Potency result was “inactive”.

With `Cc1cc(NCc2cccnc2)no1`, the Potency result was “inactive”.

For the compound `CCOc1ccc(CC(=O)NCCS(=O)(=O)N2CCN(c3ccccc3)CC2)cc1`, the Potency entry is “inactive”.

For the compound `CCCCNC(=O)c1cn(CC)c2cc(N3CCN(C(=O)c4ccco4)CC3)c(F)cc2c1=O`, the Potency was 14.6 µM (active).

For the compound `CC(C)(C)CC(C)(C)NCC(O)COCCOc1ccc(Br)cc1` (stereo unspecified), the Potency is 23.1 µM (active).

For the compound `Cc1onc(-c2ccccc2)c1C(=O)N=C(N)c1ccc(Cl)cc1`, the Potency result is “inactive”.

As for `CCOc1ccc(-n2c(O)c(/C=N/Nc3nc(C)cc(C)n3)c3ccccc3c2=O)cc1`, the Potency was 14.6 µM (active).

As to `CCN(CC(=O)Nc1ccc(S(=O)(=O)N2CCCC2)cc1)CC(=O)Nc1cccc(OC)c1`, the Potency entry is “inactive”.

In the case of `CN(C(=O)CN1C(=O)/C(=C/c2ccc(Cl)cc2)SC1=S)C1CCS(=O)(=O)C1` (stereo unspecified), the Potency entry is “inactive”.

`COc1ccc(OC)c(CNC(=O)Cn2nc(C)c3c(C)n(-c4ccc(C)cc4)nc3c2=O)c1`: the Potency is 8.2 µM (active).

`CCc1[nH]nc(C(=O)N2CCCC(CO)(Cc3ccc(F)cc3F)C2)c1C` (stereo unspecified): the Potency result is “inactive”.

`O=C(NNc1c2ccccc2nc2ccccc12)c1cc2ccccc2cc1O`: the Potency is 13 µM (active).

Turning to `O=C(Nc1ccccc1-c1nnn(CC(=O)N2CCN(c3ccccc3)CC2)n1)c1cccs1`, the Potency is 23.1 µM (active).

Regarding `COc1ccc(S(=O)(=O)N2CCOCC2)cc1C(=O)NC1CCCCC1`, the Potency entry was “inactive”.

On to `CCOc1ccc(NC(=O)COc2ccc(S(=O)(=O)N3CCCC3)cc2)cc1`, for which the Potency result was “inactive”.

For the compound `COc1ccc2c(c1)C(NS(=O)(=O)OCC(Cl)(Cl)Cl)CCC2` (stereo unspecified), the Potency entry was “inactive”.

Turning to `Cc1cc(Nc2ccc(Cl)cc2)nc(N2CCOCC2)n1`, the Potency result was “inactive”.

Consider `O=C(Nc1cc(Cl)ccc1N1CCOCC1)c1ccc(N2CCCC2=O)cc1`, for which the Potency entry was “inactive”.

On to `CCc1ccc(S(=O)(=O)N/N=C\c2ccc([N+](=O)[O-])o2)cc1`, for which the Potency result is “inactive”.

For `O=C(Nc1ccc(F)cc1)C1CCCN(S(=O)(=O)c2ccc(-n3cnnn3)cc2)C1` (stereo unspecified), the Potency result is “inactive”.

Take `CCOC(=O)N1CCN(CC(=O)Nc2cc(C)nn2-c2nc3ccccc3s2)CC1`: the Potency is 10.3 µM (active).

Consider `Cc1nc(-c2ccc(F)cc2)c(CC(=O)Nc2cccc(S(=O)(=O)N3CCOCC3)c2)s1`, for which the Potency result was “inactive”.

For the compound `O=C1C=C(c2cc(C(F)(F)F)cc(C(F)(F)F)c2)C[C@@H](c2ccc3c(c2)OCO3)C1`, the Potency result was “inactive”.

Take `CCCCC(C(=O)OCC(=O)c1ccc(OC)cc1)N1C(=O)c2ccccc2C1=O` (stereo unspecified): the Potency result was “inactive”.

`O=C(NCC(F)(F)F)Nc1nnc(C(F)(F)F)s1`: the Potency was 18.4 µM (active).

Consider `CN(C)C(CNC(=O)c1cccc(S(=O)(=O)Nc2ccc(Br)cc2)c1)c1ccco1` (stereo unspecified), for which the Potency entry was “inactive”.

For `Cc1nn(Cc2ccc(Cl)c(Cl)c2)c(C)c1NC(=O)c1cc(C2CC2)on1`, the Potency was 16.4 µM (active).

For `Cc1nnc(SCC(=O)N/N=C/c2cn(-c3ccccc3)nc2-c2ccc(F)cc2)n1-c1ccccc1`, the Potency entry is “inactive”.

Consider `CCNC(=S)N1CCN(c2ncccn2)CC1`, for which the Potency result is “inactive”.

For `CC(=O)N1CCN(c2ccccc2NC(=S)NC(=O)c2cc3ccccc3o2)CC1`, the Potency entry was “inactive”.

`OCCCNc1nccc(-c2cc(Nc3cccc(Cl)c3)ncn2)n1`: the Potency is 0.92 µM (active).

`CCCCCCSc1ccc(-c2nc3ccc(Cl)cn3c2NCc2ccccc2)cc1`: the Potency result was “inactive”.

For `CCn1c(SCc2ccccc2)nc2c(c1=O)SCC2`, the Potency entry was “inactive”.

Regarding `CCCc1nc(SCC(=O)Nc2ccccc2OC)c2c(=O)n(C)c(=O)n(C)c2n1`, the Potency is 23.1 µM (active).

On to `CCOc1ccc(C(C(=O)NC2CCCC2)N(C(=O)c2snc(C(N)=O)c2N)C2CCCC2)cc1` (stereo unspecified), for which the Potency result is “inactive”.

With `CCS(=O)(=O)N1CCC(N2CCN(c3ccccc3)CC2)CC1`, the Potency entry is “inactive”.

Take `C/C(=N\NC(=O)CNc1cccc2ccccc12)c1ccc(Br)s1`: the Potency entry is “inactive”.

For the compound `CC(=O)Nc1cccc(OCC(=O)/C=C2\N(C)c3ccccc3C2(C)C)c1`, the Potency was 18.3 µM (active).

Consider `Cc1cc(C)c2[nH]c(=O)c(CN(Cc3ccccc3)C(=S)NCCCN(C)C)cc2c1`, for which the Potency result is “inactive”.

For the compound `CCn1cc(C(=O)N/N=C(/C)c2ccc(F)cc2)c(=O)c2cc(F)c(N3CCCC3)cc21`, the Potency entry is “inactive”.

On to `COc1ccc(C(=O)NC2CC(C)(C)Cc3c2cnn3-c2ccccc2C)o1` (stereo unspecified), for which the Potency entry was “inactive”.

With `COc1ccc(C(=O)NC(=S)Nc2ccccc2N2CCN(S(C)(=O)=O)CC2)cc1OC`, the Potency is 14.6 µM (active).

Consider `O=C(NCCCN1CCOCC1)c1cn(-c2ccccc2)nc1-c1ccc(F)cc1`, for which the Potency entry was “inactive”.

For the compound `COc1cc(/C=C/C(=O)OCC(=O)c2ccccc2)cc(OC)c1OC`, the Potency result is “inactive”.

In the case of `COc1cc(CN2CCCN(C)CC2)c([N+](=O)[O-])cc1OC`, the Potency entry was “inactive”.

Consider `COc1ccc(N(C(=O)c2snc(C(N)=O)c2N)C(C(=O)NC2CCCC2)c2ccc(C)o2)c(OC)c1` (stereo unspecified), for which the Potency result was “inactive”.

Turning to `CCCN(CC(=O)Nc1ccccc1C)C(=O)c1ccc2[nH]c3c(c2c1)CC(C)CC3` (stereo unspecified), the Potency is 9.2 µM (active).

Take `CCS(=O)(=O)c1ccc2oc(SCC(=O)N3c4ccccc4CC3C)nc2c1` (stereo unspecified): the Potency was 23.1 µM (active).

Take `Cc1cc(F)ccc1NC(=S)NCCc1ccccc1`: the Potency result was “inactive”.

Regarding `NC(N)=Nc1nc(-c2ccccc2)c2cc(Cl)ccc2n1`, the Potency entry is “inactive”.

In the case of `O=C(c1cc2cc(F)ccc2[nH]1)N1CCN(c2ccc(F)cc2)CC1`, the Potency entry is “inactive”.

Turning to `O=C(c1ccc(Cl)c(Cl)c1)N1CCCC1`, the Potency entry was “inactive”.

Regarding `Cc1ccc(S(=O)(=O)N2CCOCC2)cc1NC(=O)CSc1nnc(N)s1`, the Potency entry was “inactive”.

As to `COc1ccccc1N1CCN(C(=O)c2ccc(NC3=NC4CS(=O)(=O)CC4S3)cc2)CC1` (stereo unspecified), the Potency entry was “inactive”.

Regarding `CC(C)(C)c1ccc(SCCc2ccncc2)cc1`, the Potency entry is “inactive”.

Take `O=C(Nc1ccc(C(F)(F)F)cc1)c1cccc(-n2cnnn2)c1`: the Potency result is “inactive”.

Consider `CCC(=O)Nc1nc(C)c(C(=O)Nc2cccc(Cl)c2)s1`, for which the Potency entry is “inactive”.

In the case of `Cc1ccc(C(=O)CN2C(=O)NC3(CCc4ccccc43)C2=O)c(C)c1` (stereo unspecified), the Potency entry was “inactive”.

As to `COc1ccc(C=C(C#N)C#N)c(CSc2ccccn2)c1`, the Potency result was “inactive”.

With `Cc1ccc2nc(SCC(=O)N3CC(C)OC(C)C3)nc(=O)n2c1` (stereo unspecified), the Potency result is “inactive”.

Consider `COc1ccc(-c2noc(CCCC(=O)NC3CCCC3)n2)cc1OC`, for which the Potency result was “inactive”.

With `O=C(c1cccs1)n1nc(NCc2ccccc2)nc1NCc1ccccc1`, the Potency is 25.9 µM (active).

With `COc1ccc(S(=O)(=O)N2CCCCC2)cc1NC(=O)C1CC(=O)N(c2ccc3c(c2)OCCO3)C1` (stereo unspecified), the Potency entry is “inactive”.

As for `O=C(O)/C=C/c1cn(Cc2ccccc2)nc1-c1cccs1`, the Potency result was “inactive”.

Take `CC(=O)Nc1ccc(S(=O)(=O)Nc2nc(-c3ccc(C(C)(C)C)cc3)cs2)cc1`: the Potency result is “inactive”.

For `Cc1ccc(NC(=O)COc2coc(CN3CCc4ccccc4C3)cc2=O)cc1Cl`, the Potency entry was “inactive”.

For `Cc1csc(SCC(=O)N(c2ccccc2)C(C)C)n1`, the Potency entry was “inactive”.
